30 compounds from ChEMBL document CHEMBL4513139, “CO-ADD screening of University of Strathclyde (UK) compounds” can be followed below.

Potency and affinity values are given separately.

This assay has as its system Staphylococcus aureus. Conditions: Concentration 32 ug.mL-1; ASSAY_TEST Inhibition of Bacterial Growth; detection method Absorption (OD600); MEDIA CAMHB; plate type 384well; NBS; CORNING #3640; time 18 hr.
On to `CC(C)CCc1sc(NC(=O)c2cc(NC(=O)c3ccc(/C=C/c4cc5ccccc5nc4On4nnc5ccccc54)cc3)cn2C)nc1C(=O)NCCN1CCOCC1.O=C(O)C(F)(F)F`, for which the Inhibition (as a rule, the change of the read-out against control, counted positive when it falls) is on record as -16.43%.

In the case of `Cc1ncc(Cn2cc(CCO)nn2)c(N)n1`, the Inhibition was found to be 21.55%.

Consider `CC(=O)Nc1cc(C(=O)Nc2cc(C(=O)Nc3cc(C(=O)NCCCN(C)C)n(C)c3)n(C)c2)n(C)c1.O=C(O)C(F)(F)F`, for which the Inhibition is listed as 20.29%.

On to `Cn1cc(NC(=O)c2cc(NC(=O)CCC(=O)O)cn2C)cc1C(=O)NCCN1CCOCC1.O=C(O)C(F)(F)F`, for which the Inhibition is on record as -10.46%.

For the compound `CC(C)CCn1cc(NC(=O)c2cc(NC(=O)c3cc(NC(=N)c4ccccc4)cn3C)cn2C)cc1C(=O)NCCCN(C)C.O=C(O)C(F)(F)F.O=C(O)C(F)(F)F`, the Inhibition turned out to be 22.24%.

Turning to `CC(C)CCc1sc(NC(=O)c2cc(NC(=O)c3ccc(/C=C/c4cc5ccccc5nc4Cl)cc3)cn2C)nc1C(=O)NCCN1CCOCC1.O=C(O)C(F)(F)F`, the Inhibition was 1.02%.

Regarding `CC(=O)N(C(C)=O)c1cc(C(=O)Nc2cc(C(=O)NCCC(=N)N)n(C)c2)n(C)c1.O=C(O)C(F)(F)F`, the Inhibition came to 98.15%.

Consider `COc1ccc(CC(=O)Nc2cc(C(=O)Nc3cc(C(=O)Nc4cn(CCCN(C)C)cn4)n(C)c3)n(C)c2)cc1.O=C(O)C(F)(F)F`, for which the Inhibition is 6.27%.

For the compound `COC(=O)c1ccc(C(=O)Nc2cc(C(=O)Nc3cc(C(=O)NCCN4CCOCC4)n(C)c3)n(C)c2)cc1.O=C(O)C(F)(F)F`, the Inhibition is on record as 12.57%.

`CC(C)c1sc(N)nc1C(=O)Nc1cc(C(=O)Nc2cc(C(=O)NCCN3CCOCC3)n(C)c2)n(C)c1.O=C(O)C(F)(F)F`: the Inhibition came out at 1.1%.

Regarding `COCCOC1CCN(C(=O)c2cc(NC(=O)c3cc(NC(=O)c4ccc(/C=C/c5ccc(OC)cc5)cc4)cn3C)cn2C)CC1.O=S(=O)(O)O`, the Inhibition turned out to be 99.55%.

Take `Cc1ncc(CNc2cccc(F)c2)c(N)n1`: the Inhibition worked out at 13.69%.

As for `CN(C)CCCNC(=O)c1cc(NC(=O)c2cc(NC(=O)c3cc(NC(=N)c4ccccc4)cn3C)cn2C)cn1C.O=C(O)C(F)(F)F.O=C(O)C(F)(F)F`, the Inhibition came out at 0.44%.

Consider `COc1ccc(/C=C(/C(=O)Nc2cc(C(=O)Nc3cc(C(=O)NCCCN(C)C)n(C)c3)n(C)c2)c2ccc(OC)cc2)cc1.O=C(O)C(F)(F)F`, for which the Inhibition is given as 49.85%.

As for `Cc1ncc(Cn2cc(CCC(=O)O)nn2)c(N)n1.O=C(O)C(F)(F)F`, the Inhibition is recorded as 15.37%.

As for `Cc1ncc(Cn2cc(CCCCO)nn2)c(N)n1`, the Inhibition is 1.62%.

As to `Cn1cc(NC(=O)c2cc(NC(=O)c3sc(N)nc3C(F)(F)F)cn2C)cc1C(=O)NCCC(=N)N.O=C(O)C(F)(F)F`, the Inhibition is -17.29%.

For `Cc1ncc(Cn2cc(CO)nn2)c(N)n1`, the Inhibition was found to be 15.8%.

In the case of `CC(=N)Nc1cc(C(=O)Nc2cc(C(=O)Nc3cc(C(=O)NCCN4CCOCC4)n(C)c3)n(C)c2)n(C)c1.O=C(O)C(F)(F)F.O=C(O)C(F)(F)F`, the Inhibition came to 23.57%.

Consider `COc1cccc(C(=N)Nc2cc(C(=O)Nc3cc(C(=O)NCCC(=N)N)n(C)c3)n(C)c2)c1.O=C(O)C(F)(F)F.O=C(O)C(F)(F)F`, for which the Inhibition is on record as 96.74%.

For the compound `COc1cccc(C(=O)Nc2cc(C(=O)Nc3cc(C(=O)Nc4cn(CCCN(C)C)cn4)n(C)c3)n(C)c2)c1.O=C(O)C(F)(F)F`, the Inhibition was determined as 20.04%.

Turning to `Cc1ncc(CNc2ccc(Cl)cc2)c(N)n1`, the Inhibition is on record as -1.15%.

Consider `COC(=O)c1ccc(C(=O)Nc2cc(C(=O)Nc3cc(C(=O)NCCC(=N)N)n(C)c3)n(C)c2)cc1.O=C(O)C(F)(F)F`, for which the Inhibition was 12.34%.

`CC(C)c1sc(N)nc1C(=O)Nc1cc(C(=O)NCCN2CCOCC2)n(C)c1.O=C(O)C(F)(F)F`: the Inhibition was determined as 4.82%.

Consider `CC(=O)Nc1cc(C(=O)Nc2cc(C(=O)Nc3cc(C(=O)NCCCN(C)C)n(CCC(C)C)c3)n(C)c2)n(C)c1.O=C(O)C(F)(F)F`, for which the Inhibition is on record as 9.82%.

Take `COc1cccc(C(=N)Nc2cc(C(=O)Nc3cc(C(=O)Nc4cc(C(=O)NCCCN(C)C)n(C)c4)n(C)c3)n(C)c2)c1.O=C(O)C(F)(F)F.O=C(O)C(F)(F)F`: the Inhibition is reported as -1.63%.

As for `COc1cccc(C(=N)Nc2cc(C(=O)Nc3cc(C(=O)Nc4cn(CCCN(C)C)cn4)n(C)c3)n(C)c2)c1.O=C(O)C(F)(F)F.O=C(O)C(F)(F)F`, the Inhibition is given as 18.77%.

Turning to `Cc1ncc(Cn2cc(CCCO)nn2)c(N)n1`, the Inhibition came out at 13.2%.

For the compound `Cc1ncc(Cn2cc(CC(N)C(=O)O)nn2)c(N)n1.Cl` (stereo not given), the Inhibition was -6.04%.

For the compound `CN(C)CCCNC(=O)c1cc(NC(=O)c2cc(NC(=O)c3cc4ccccc4cn3)cn2C)cn1C.O=C(O)C(F)(F)F`, the Inhibition came to 20.5%.
